Reference: the supplement of paper PMC9694430

Tests used:
Experiment in all cases: thermal shift delta Tm vs DMSO control; higher = stronger stabilization (binding)
Conditions in all cases: 12.5 µM; protein concentration 2 µM
LOC_OS01G57100-cb003 = tested on: LOC_OS01G57100-cb003
Summary of the method: (§1)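 Heating from 25°C to 95°C at 0.05°C/s, fluorescence was recorded for 19.5 μl wells of 2 μM E. coli-expressed, purified rice kinase domain in 100 mM potassium phosphate pH 7.5, 150 mM NaCl, 10% glycerol and 5 × SYPRO Orange with compound in DMSO. Boltzmann fits gave melting temperatures for this differential scanning fluorimetry assay. The shift reported is the mean of three replicates against the DMSO-only protein.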

LOC_OS01G60330-cb001 = tested on: LOC_OS01G60330-cb001
Summary of the method: as §1

LOC_OS01G60700-cb002 = tested on: LOC_OS01G60700-cb002
Summary of the method: as §1

LOC_OS01G63280-cb003 = tested on: LOC_OS01G63280-cb003
Summary of the method: as §1

LOC_OS01G67340-cb003 = tested on: LOC_OS01G67340-cb003
Summary of the method: as §1

LOC_OS01G70970-cb002 = tested on: LOC_OS01G70970-cb002
Summary of the method: as §1

LOC_OS02G07810-cb001 = tested on: LOC_OS02G07810-cb001
Summary of the method: as §1

LOC_OS02G08530-cb003 = tested on: LOC_OS02G08530-cb003
Summary of the method: as §1

LOC_OS02G14120-cb001 = tested on: LOC_OS02G14120-cb001
Summary of the method: as §1

LOC_OS02G17970-cb001 = tested on: LOC_OS02G17970-cb001
Summary of the method: as §1

LOC_OS02G45750-cb003 = tested on: LOC_OS02G45750-cb003
Summary of the method: as §1

LOC_OS02G54510-cb004 = tested on: LOC_OS02G54510-cb004
Summary of the method: as §1

LOC_OS03G04050-cb001 = tested on: LOC_OS03G04050-cb001
Summary of the method: as §1

LOC_OS03G12390-cb001 = tested on: LOC_OS03G12390-cb001
Summary of the method: as §1

LOC_OS03G27990-cb004 = tested on: LOC_OS03G27990-cb004
Summary of the method: as §1

LOC_OS03G50450-cb001 = tested on: LOC_OS03G50450-cb001
Summary of the method: as §1

LOC_OS03G50810-cb003 = tested on: LOC_OS03G50810-cb003
Summary of the method: as §1

LOC_OS04G35114-cb001 = tested on: LOC_OS04G35114-cb001
Summary of the method: as §1

LOC_OS04G38480-cb003 = tested on: T1, LOC_OS04G38480-cb003
T1 sequence (whole entry): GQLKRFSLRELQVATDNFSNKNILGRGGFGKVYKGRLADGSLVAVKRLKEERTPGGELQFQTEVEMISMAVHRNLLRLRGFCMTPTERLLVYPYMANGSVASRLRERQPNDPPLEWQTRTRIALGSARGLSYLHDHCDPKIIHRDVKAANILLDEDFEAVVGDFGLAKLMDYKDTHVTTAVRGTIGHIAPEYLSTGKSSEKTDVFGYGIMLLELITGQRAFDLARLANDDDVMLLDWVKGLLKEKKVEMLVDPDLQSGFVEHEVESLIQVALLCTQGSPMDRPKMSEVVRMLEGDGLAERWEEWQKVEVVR
Summary of the method: as §1

LOC_OS04G41100-cb001 = tested on: T2, LOC_OS04G41100-cb001
T2 sequence (whole entry): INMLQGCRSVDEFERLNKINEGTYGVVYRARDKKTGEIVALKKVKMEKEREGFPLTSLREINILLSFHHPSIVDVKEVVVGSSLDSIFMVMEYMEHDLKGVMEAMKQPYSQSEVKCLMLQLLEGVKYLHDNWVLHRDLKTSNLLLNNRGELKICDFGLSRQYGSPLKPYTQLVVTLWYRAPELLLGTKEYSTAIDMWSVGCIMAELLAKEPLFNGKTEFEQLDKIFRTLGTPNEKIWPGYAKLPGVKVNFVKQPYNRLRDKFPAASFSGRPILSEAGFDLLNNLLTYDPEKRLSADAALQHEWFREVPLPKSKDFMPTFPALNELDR
Summary of the method: as §1
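Note: purified Escherichia coli-expressed rice kinase domain construct.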

Compound | thermal shift delta Tm (LOC_OS01G57100-cb003) [°C] | thermal shift delta Tm (LOC_OS01G60330-cb001) [°C] | thermal shift delta Tm (LOC_OS01G60700-cb002) [°C] | thermal shift delta Tm (LOC_OS01G63280-cb003) [°C] | thermal shift delta Tm (LOC_OS01G67340-cb003) [°C] | thermal shift delta Tm (LOC_OS01G70970-cb002) [°C] | thermal shift delta Tm (LOC_OS02G07810-cb001) [°C] | thermal shift delta Tm (LOC_OS02G08530-cb003) [°C] | thermal shift delta Tm (LOC_OS02G14120-cb001) [°C] | thermal shift delta Tm (LOC_OS02G17970-cb001) [°C] | thermal shift delta Tm (LOC_OS02G45750-cb003) [°C] | thermal shift delta Tm (LOC_OS02G54510-cb004) [°C] | thermal shift delta Tm (LOC_OS03G04050-cb001) [°C] | thermal shift delta Tm (LOC_OS03G12390-cb001) [°C] | thermal shift delta Tm (LOC_OS03G27990-cb004) [°C] | thermal shift delta Tm (LOC_OS03G50450-cb001) [°C] | thermal shift delta Tm (LOC_OS03G50810-cb003) [°C] | thermal shift delta Tm (LOC_OS04G35114-cb001) [°C] | thermal shift delta Tm (LOC_OS04G38480-cb003) [°C] | thermal shift delta Tm (LOC_OS04G41100-cb001) [°C]
c1cn2cc(-c3ccc4cn[nH]c4c3)nc(Nc3ccc(N4CCOCC4)cc3)c2n1 [Entospletinib (GS-9973)] | 2.14 | 7.21 | 1.39 | 2 | 2.82 | 1.17 | -0.11 | 3.77 | 8.09 | 0.54 | 0.66 | 1.02 | 0.92 | 3.99 | 1.72 | 4.22 | 2.13 | 2.13 | 2.56 | 1.01
O=C(Nc1cc(C(F)(F)F)cc(C(F)(F)F)c1)c1cc(Cl)ccc1O | 1.44 | 1.34 | 2.1 | 1.28 | 0.01 | 0.57 | 2.75 | 1.42 | 0.39 | 2.43 | 0.1 | -0.16 | 0.55 | 1.46 | 0.24 | 0.5 | 0.7 | 0.29 | 0.16 | 0.52
COc1cc2c(N3CCN(C(=O)Nc4ccc(OC(C)C)cc4)CC3)ncnc2cc1OCCCN1CCCCC1 [Tandutinib (MLN518)] | 0.97 | 0.04 | 0.63 | 0.12 | 0.5 | -0.15 | 0.79 | 0.33 | 0.24 | -0.44 | 1.37 | 0.74 | 0.9 | 0.38 | 0.28 | 0.42 | 0.95 | 1.58 | 1.79 | 0.92
Cc1ccc(C(=O)Nc2cccc(C(F)(F)F)c2)cc1Nc1nc(-c2cccnc2)nc2c1cnn2C | 2.35 | 2.86 | 1.11 | 0.24 | 0.79 | 0.92 | 1.8 | 1.77 | 0.87 | 2.02 | 0.71 | 1.84 | 0.36 | 1.07 | 0.25 | 0.79 | 0.32 | 0.29 | 0.47 | 0.58
CN1CCN(c2nc(C3=C(c4c[nH]c5ccccc45)C(=O)NC3=O)c3ccccc3n2)CC1 [Sotrastaurin] | 2.03 | 0.97 | 0.76 | 0.55 | 0.35 | 0.69 | 0.94 | 1.16 | 1.17 | 0.29 | 1.74 | 0.21 | 0.22 | 0.18 | 0.49 | 0.36 | 1.38 | 1.49 | 0.76 | 0.51
CS(=O)(=O)c1cccc(CNc2nc(Nc3ccc4c(c3)CCC(=O)N4)ncc2C(F)(F)F)c1 | 1.78 | 4.37 | 0.7 | 1.3 | 1.2 | 6.42 | 1.43 | 2.07 | 5.48 | 0.72 | 10.4 | 1.28 | 0.17 | 5.43 | 1.28 | 3.56 | 4.21 | 3.71 | 2.37 | 2.51
Cc1nc(-c2cn3c(n2)-c2ccc(-c4cnn(C(C)(C)C(N)=O)c4)cc2OCC3)n(C(C)C)n1 [Taselisib (GDC 0032)] | 0.43 | 0.33 | 0.46 | 0.16 | 0.07 | 0.23 | 0.07 | 0.84 | 0.27 | 0.09 | 1.34 | 0.17 | 0.54 | -0.31 | 0.3 | 0.34 | -0.05 | 0.68 | 0.83 | 0.38
Cc1c(CN2CCN(C(=O)[C@H](C)O)CC2)sc2c(N3CCOCC3)nc(-c3cnc(N)nc3)nc12 [Apitolisib (GDC-0980, RG7422)] | 0.9 | 0.98 | 0.46 | 0.4 | 0.25 | 0.37 | 1.43 | 1.01 | 0.42 | 1.03 | 0.62 | 0.4 | 0.32 | 0.75 | 0.18 | 1.38 | 0.78 | 0.55 | 1.12 | 0.47
CC(C)c1ccc2oc3nc(N)c(C(=O)O)cc3c(=O)c2c1 [Amlexanox] | 1.39 | 3.07 | 0.37 | 0.05 | 0.99 | 4.3 | 0.24 | 1.49 | 0.32 | -0.09 | 4.41 | 0.56 | 0.67 | 0.45 | 1.73 | 1.46 | 0.21 | 2.71 | 1.28 | 0.49
COc1cc2c(Oc3ccc4[nH]c(C)cc4c3F)ncnc2cc1OCCCN1CCCC1 [Cediranib (AZD2171)] | 0.31 | 1.14 | 0.79 | 0.02 | 0.06 | 0.42 | 0.2 | 0.41 | 0.33 | 0.26 | 1.17 | -0.01 | 0.25 | 1.5 | 0.44 | -0.12 | 2.04 | 5.53 | 0.23 | 0.71
Clc1ccc(C2(c3ccc(-c4cn[nH]c4)cc3)CCNCC2)cc1 | 1.65 | 0.98 | 0.54 | 0.22 | -0.1 | 0.01 | 1.21 | 0.59 | 0.25 | 1.03 | -0.2 | 0.04 | 0.31 | 0.47 | 0.05 | 0.32 | 0.32 | 0.57 | 0.33 | 0.38
O=C(O)c1ccc2c3c1cccc3c(=O)n1c3ccccc3nc21 | 1.73 | 3.73 | 1 | 0.76 | 1 | 0.87 | 0.5 | 0.93 | 3.53 | 0.44 | 3.28 | 0.56 | 0.18 | 2.82 | 0.62 | 0.23 | 0.91 | 2.73 | 2.31 | 1.19
